A selection: hits, their analogues and other compounds. The true share with any hit is near 3.4%.
TEAD-YAP block = TEAD-YAP interaction inhibition; HEK-TIYL cells, TEAD-Gal4/YAP UAS-luciferase luminescence; inhibition, % at 9.12 µM; 1.4% of 640,000 active; AID 1259422; in the data active = inhibition above about 32%
FBW7 act = human FBW7 E3 ligase activation, primary screen | Q969H0 | normalized activity (activation), % at 26.1 µM | AID 1259310 | AlphaScreen FBW7–phospho-cyclin E peptide binding, activator screen | 0.13% of 650,000 active; in the data active = normalized activity above about 1.9%;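 note: purified mutant Fbw7 with reduced substrate affinity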
MITF primary = blocks human microphthalmia-associated transcription factor | O75030 | AlphaScreen MITF homodimerization, bead proximity signal | inhibition, % at 2.6 µM | 0.91% of 650,000 active | AID 1259374; in the data active = inhibition above about 50%
Target sequence (O75030 whole entry, looked up): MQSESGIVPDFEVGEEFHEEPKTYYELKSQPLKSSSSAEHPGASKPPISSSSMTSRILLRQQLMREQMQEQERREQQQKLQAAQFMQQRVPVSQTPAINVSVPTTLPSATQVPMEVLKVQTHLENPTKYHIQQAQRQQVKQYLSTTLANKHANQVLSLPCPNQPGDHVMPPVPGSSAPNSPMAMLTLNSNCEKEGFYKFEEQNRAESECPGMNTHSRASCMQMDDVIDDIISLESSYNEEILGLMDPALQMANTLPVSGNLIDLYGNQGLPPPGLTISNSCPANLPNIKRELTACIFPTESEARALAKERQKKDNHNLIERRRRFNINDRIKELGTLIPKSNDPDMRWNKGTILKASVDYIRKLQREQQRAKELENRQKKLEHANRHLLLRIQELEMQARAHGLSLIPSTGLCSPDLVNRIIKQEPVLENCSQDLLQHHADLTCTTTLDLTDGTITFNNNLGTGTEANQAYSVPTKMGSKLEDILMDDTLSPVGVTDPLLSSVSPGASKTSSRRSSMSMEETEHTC
GPR151 ag = human GPR151 activation; Q8TDV0; PathHunter beta-arrestin GPR151 cells, luminescence; activation, % at 11.2 µM; 1% of 650,000 active; AID 1508602; in the data active = activation above about 4.9%
Hits are given with their value; . = inactive.

SMILES | TEAD-YAP block | FBW7 act | MITF primary | GPR151 ag
CCOc1ccc2nc(C)cc(Nc3cccc(C(C)=O)c3)c2c1 | . | . | . | .
O=C(CCl)N1CCN(S(=O)(=O)c2ccccc2)CC1 | 34 | . | . | .
CCOc1cccc(C(=O)Nc2ccc3c(c2)OCCO3)c1 | 58 | . | . | .
CNC(=O)C(=O)c1c(C)n(C)c2ccccc12 | . | . | . | .
CS(=O)(=O)c1ccc2nc(NC(=O)/C=C/c3ccccc3Cl)sc2c1 | . | . | . | .
Cn1c(=O)[nH]c(=O)c2c1nc(N1CCOCC1)n2Cc1ccc(F)cc1 | . | . | . | .
O=C(O)C1Nc2c(C(=O)N3CCCC3)cccc2C2C=CCC12 (stereo not given) | . | . | 80 | .
Cc1ccc(S(=O)(=O)Oc2ccc([N+](=O)[O-])cc2[N+](=O)[O-])cc1 | . | . | . | .
c1cc(CCNc2nccn3c(-c4ccsc4)cnc23)ccn1 | 39 | . | . | .
COC(=O)c1c(NC(=S)N2CCN(C(=O)C3CCCO3)CC2)sc2c1CCC2 (stereo not given) | . | . | . | .
CN1Cc2ccccc2CC1C(=O)N1CCC2(CC1)NC(=O)c1ccccc1O2 (stereo not given) | . | . | . | .
COCCCN1C(=O)c2[nH]nc(-c3ccccc3O)c2C1c1ccc(C)cc1 (stereo not given) | 43 | . | . | .
c1ccc(Nc2nc(NC3CC3)c3ncn(C4CCCCC4)c3n2)nc1 | . | . | . | .
COc1cc(NC(=O)CN2CCC(n3nnc4cc(C)ccc43)CC2)cc(OC)c1 | . | . | . | .
CN(CC(=O)Nc1ccc(C(N)=O)cc1)CC(=O)Nc1ccccc1Cl | . | . | . | .
Oc1c(Cl)cc(Cl)c2cccnc12 | . | . | . | .
Cc1cc(Nc2ccc(N3CCOCC3)cc2)nc(Nc2ccncc2)n1 | . | . | . | .
CC1CC(C)CN(c2nc(N3CCN(C)CC3)nc(N)c2[N+](=O)[O-])C1 (stereo not given) | . | . | . | .
COc1cc2nc(C)[nH]c2cc1OC | . | . | . | .
CO[C@H]1[C@@H]([C@@]2(C)O[C@@H]2CC=C(C)C)[C@]2(CC[C@H]1OC(=O)/C=C/C=C/C=C/C=C/C(=O)O)CO2 | 46 | . | . | .
NC(=O)c1ccccc1Nc1cc(NC(=O)Cc2ccc3c(c2)OCO3)ncc1C(F)(F)F | 100.0 | . | . | .
O=C(O)c1ccc(NC2=C/C(=N/S(=O)(=O)c3ccccc3)c3ccccc3C2=O)cc1 | . | . | . | .
Brc1cccc(Nc2ncnc3ccccc23)c1 | . | . | . | .
Cc1ccccc1-c1nc(-c2ccc(Br)cc2)no1 | . | . | . | .
COc1ccc(C2C(C#N)=C(N)N(c3cccc(C)c3)C3=C2C(=O)CCC3)cc1OC (stereo not given) | . | . | . | .
SMILES | TEAD-YAP block | FBW7 act | MITF primary | GPR151 ag
C=CCn1c(=O)c2c(nc3n(-c4ccccc4C)c(C)cn23)n(C)c1=O | . | 2.1 | . | .
O=C(O)c1ccc(N2C(=O)c3cccnc3C2=O)cc1 | . | . | . | .
O=C(Nc1cc(C(=O)Nc2ccccn2)cc(C(=O)Nc2ccccn2)c1)c1ccc([N+](=O)[O-])cc1 | . | . | . | .
CCCn1c2ccccc2c2nnc(SCC(=O)N3CCCCC3)nc21 | . | . | . | .
Cc1ccoc1C(=O)Nc1ccc2ccccc2c1 | 41 | . | . | .
COc1ccc2nc(NC(=O)c3nn(C)cc3C)sc2c1 | . | 3.6 | . | .
CCOc1ccc(-n2c(-c3ccccc3)c[n+]3c2CCCCC3)cc1 | 65.6 | . | . | .
Cc1ncn(-c2ccc(Nc3cc(-c4cnn(CCc5ccccc5)c4-c4ccc(F)cc4)ccn3)cc2)n1 | 33.6 | . | . | .
CCOc1nc(-c2ccccc2)nc(Cl)c1N | . | . | . | .
Cc1cnc(Nc2ccc(-n3ccnc3)cc2)nc1Nc1ccc(N2CCOCC2)cc1 | 51 | . | . | .
Cc1cccc(C2CC(=O)Nc3cc4c(cc32)OCO4)c1 (stereo not given) | . | . | . | .
CCOC(=O)C1CCN(c2cc(NCC(=O)O)c3c4c(onc24)-c2ccccc2C3=O)CC1 | . | . | 70 | .
c1ccc(-n2cnc3c(NC4CC4)nc(Nc4ccccn4)nc32)cc1 | 47 | . | . | .
CC1=C(C#N)C(c2cc([N+](=O)[O-])ccc2OC(F)F)C(C#N)=C(C)N1 | 42 | . | . | .
CCNC(=O)C(=O)N/N=C/c1cc([N+](=O)[O-])ccc1O | . | . | 74 | .
Cc1noc(C)c1-c1nc2ncnc(Nc3ccc(N4CCOCC4)cc3)c2[nH]1 | 33 | . | . | .
O=C(/C=C/Nc1ccc(O)cc1)c1ccc(Cl)cc1 | . | . | . | .
Nc1c(C(=O)Nc2ccc(Cl)cn2)sc2nc3c(cc12)CCC3 | 94 | . | . | .
CCCNc1nc(Nc2cc(OC)c(OC)c(OC)c2)nc2nc[nH]c12 | 39 | . | . | .
O=C1C2C(c3ccccc3)OC3(C(=O)c4ccccc4C3=O)C2C(=O)N1c1ccccc1 (stereo not given) | . | . | . | .
CC1CCCC(N2CCN(C3CCN(Cc4ccccc4)CC3)CC2)C1 (stereo not given) | . | . | . | .
CC(=O)c1cccc(Nc2nc(-c3ccc(C(C)(C)C)cc3)nc3ccccc23)c1 | 59 | . | . | .
COc1cc(/C=C2\SC(=Nc3ccccc3OC)NC2=O)ccc1O | 57 | . | . | .
N#Cc1ccccc1NC(=O)COC(=O)CSc1nnc(-c2ccc3c(c2)OCO3)o1 | 38 | . | . | .
Cc1ccc(S(=O)(=O)N2CCCCC2CCNC(=O)C(=O)NCc2cccs2)cc1 (stereo not given) | 48.4 | . | . | .
SMILES | TEAD-YAP block | FBW7 act | MITF primary | GPR151 ag
CCCc1cc(=O)[nH]c2nnc(SCC(C)=O)n12 | . | . | . | .
Cc1cccc(-n2c(C)cc(C(=O)OCc3c(C)noc3C)c2C)c1 | 41 | . | . | .
COc1ccc(C)cc1Nc1ncnc2sc(C)c(C)c12 | . | . | . | .
CCCCCN1C=CC(=C2C(=O)c3ccccc3C2=O)C=C1 | 95 | . | . | .
Cc1nnc(N/N=C/c2c(O)ccc3ccccc23)[nH]c1=O | 89 | . | . | .
CCN1CCN(CC(=O)c2cc(C)n(-c3ccccc3F)c2C)CC1 | . | . | 61.8 | .
Fc1ccccc1Nc1nc(N2CCOCC2)c2ccccc2n1 | . | . | . | .
Cc1ccc(-c2nc(CS(=O)CC(=O)NCC3CCCO3)c(C)o2)cc1 (stereo not given) | . | 1.9 | . | .
COCCCNC(=O)/C(C#N)=C/c1c(Oc2cc(C)cc(C)c2)nc2c(C)cccn2c1=O | 33.0 | . | . | .
N/C(=N\OC(=O)c1ccccc1Cl)c1ncon1 | . | . | . | .
Cc1cc(NC(c2cccc(Br)c2)c2ccc3cccnc3c2O)no1 (stereo not given) | 84 | . | . | .
NS(=O)(=O)c1ccc(CCNC(=O)c2ccc(C#CC3(O)CCCCC3)cc2)cc1 | 44.7 | . | . | .
CC(=O)c1cccc(NC(=O)N2CCN(C/C=C/c3ccccc3)CC2)c1 | . | . | . | .
O=C(NNC(=O)c1cc(Cl)ccc1O)Nc1cccc(C(F)(F)F)c1 | . | . | . | .
Cc1cc(Br)cc(/C=N\NC(=O)c2ccc(N)cc2)c1O | 66 | . | . | .

Assay outcomes deposited in PubChem BioAssay by The Scripps Research Institute Molecular Screening Center.
